Source: PubChem BioAssay (NCI)
This is part of a sample that, as a whole, favours compounds with a hit. Of some 83,000 tested, about 20% had one in any assay.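 Values shown are percent growth following 48 h exposure of cells in 96-well plates to a single concentration of compound; below 10 was considered active.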 Activity calls are given as the source filed them.

The molecules below were run on NCI-H322M lung (assay: NCI-60 one-dose screen, 48 h (100 = growth as untreated, 0 = no growth, -100 = all killed)). Settings: 10 µM unless noted.
Experimental: Growth inhibition of the NCI-H322M human Non-Small Cell Lung tumor cell line is measured as a screen for anti-cancer activity. Cells are grown in 96 well plates and exposed to the test compound for 48 hours. Compounds are tested at a single concentration, which is 10^-5 M for most compounds. The reported endpoint is percent growth (GI% or GIPRCNT), where numbers from 0 - 100% represent growth inhibition, and numbers from -100% - 0 represent cell death. For example, a value of 40 represents 60% growth inhibition. A value of 0 means no net growth occurred over the course of the experiment. A value of -40 indicates 40% of cells at the beginning of the experiment died by the end of the experiment. A value of -100 means all cells are dead at the end of the experiment.
NCI-60 Human Tumor Cell Lines Screen was performed using the standard one-dose NCI protocol, which is described in more detail at https://dtp.cancer.gov/discovery_development/nci-60/default.htm.
Compounds with GIPRCNT values below 10 were considered active. Activity score was based on GIPRCNT using the following formula: […]
Score is 0 for GIPRCNT values of 100 or above, 50 for GIPRCNT values of 0, and 100 for GIPRCNT values of -100.
For `COc1ccc(CCN2C(=O)CCC3=C2CCCC3=O)cc1OC`, the growth was 98% (inactive). For `CCOC(=O)c1cc2oc(/C=C/c3cc(=O)c4cc(Cl)ccc4o3)cc2[nH]1`, the growth was 108% (inactive). In the case of `Cc1csc(C#Cc2cncc(O)c2)n1`, the growth is reported as 113% (inactive). For `Cc1ccc(S(=O)(=O)N2CCN(C(=O)CSc3nc4ccc(C)cc4[nH]3)CC2)cc1`, the growth was 116% (inactive). In the case of `O=C(CNC(=O)c1cccc2ccccc12)Nc1ccccc1Oc1cccc(O)c1`, the growth is reported as 45.1% [5 µM] (inactive). With `CCNCCCn1c2c(c3ccc(F)cc3c1=O)C(=O)c1cc(OC)cnc1-2` the growth was -3.52% (active). `Nc1nc(Nc2ccccc2SSc2ccccc2Nc2nc(N)nc(C(Cl)(Cl)Cl)n2)nc(C(Cl)(Cl)Cl)n1` was tested, and the growth was 75.3% (inactive). In the case of `NC(=N\N=C/Cc1ccccc1)/C(N)=N\N=C\Cc1ccccc1`, the growth is reported as 117% (inactive). In the case of `CCCCCc1c(C)[nH]c(/C=C2\N=C(c3ccc[nH]3)C=C2Oc2ccc(Cl)cc2)c1C`, the growth is reported as 20.5% [100 µM] (inactive). For `c1ccc(-c2oc(-c3ccccc3)c3ccccc23)cc1`, the growth was 118% (inactive). With `Cc1cc(=O)oc2cc(OCCn3c(C)nn(-c4ccc(Cl)cc4)c3=O)ccc12` the growth was 58.7% (inactive). With `COC(=O)c1cc2c(/C=C3/NC(=S)NC3=O)coc2n1C` the growth was 87.1% (inactive). `O=C(NN1C(=O)c2cc(C(=O)O)c(C(=O)O)cc2C1=O)c1ccncc1` was tested, and the growth was 102% (inactive). For `Cc1ccc(C(=O)Cc2ccccc2)c(O)c1`, the growth was 77.6% (inactive). In the case of `O=C1Nc2ccc(Cl)cc2[C@@](C#CC2CC2)(C(F)(F)F)O1`, the growth is reported as 80.9% (inactive). For `CCOc1nc(-c2ccco2)n2nc(-c3ccco3)cc2n1`, the growth was 116% (inactive). With `Cc1sc2nc(NCc3ccccc3)[nH]c(=O)c2c1C` the growth was 91.3% (inactive). In the case of `CCOC(=O)N1CCC(N=C2CSc3nnc(-c4cc(C(F)(F)F)cc(C(F)(F)F)c4)n3N2)CC1`, the growth is reported as 67.4% (inactive). In the case of `Nc1ccc(N=Nc2ccccc2)cc1[N+](=O)[O-]`, the growth is reported as 80.5% (inactive). In the case of `COc1ccc2c3c(ccc2c1)C(=O)/C(=C\O)CC3`, the growth is reported as 110% (inactive). For `COC(=O)C1=CCC(n2cnc3c(N)ncnc32)O1` (stereo not given), the growth was 94.4% (inactive). In the case of `CC(C)CNc1nc(N=[N+]=[N-])nc(NCC(C)C)n1`, the growth is reported as 92.5% [100 µM] (inactive). For `O=c1ncc(-c2ccc(C(F)(F)F)cc2)c(NC2CCCCCC2)[nH]1`, the growth was 90.9% (inactive). `CN(C)CCCN=c1cc2c(=O)n(CCCN(C)C)c(=O)c3c(NCCCN(C)C)cc4c(O)n(CCCN(C)C)c(=O)c1c4c3-2` was tested, and the growth was -26.9% (active). With `O=C(N/N=C/c1cccc(O)c1)c1ccc(C(F)(F)F)nc1Nc1cccc(C(F)(F)F)c1` the growth was -6.79% (active). With `C=C1CCC2C3(C)COC(c4ccccc4)OC3CCC2(C)C1C/C=C1/C(=O)OCC1OC(C)=O` (stereo not given) the growth was 97% (inactive). For `NC(=O)NC1(C(=O)O)CCCC1`, the growth was 115% (inactive). For `O=C(NC1CCS(=O)(=O)C1)c1ccc(C(=O)c2ccccc2)cc1` (stereo not given), the growth was 128% (inactive). With `N#CC1c2ccccc2C=CN1C(=O)N(c1ccccc1)c1ccccc1` (stereo not given) the growth was 103% (inactive). In the case of `COc1cc(/C=C/C(=O)C(C(=O)/C=C/c2ccc(OC(=O)CCNc3nnc(C)s3)c(OC)c2)C(=O)CCNc2nnc(C)s2)ccc1OC(=O)CCNc1nnc(C)s1`, the growth is reported as 42.1% (inactive). For `CC(=O)N1N=C(c2ccc(Nc3nc(NCCO)nc(NCCO)n3)cc2)CC1c1ccc(Cl)cc1` (stereo not given), the growth was 89.3% (inactive). For `COc1ccc2c(c1)sc1nc(-c3ccc(Br)cc3)cn12`, the growth was 99.8% (inactive). In the case of `CC(=O)N1N=C(c2ccc(C(F)(F)F)cc2)CC1c1ccc2c(c1)OCO2` (stereo not given), the growth is reported as 84.8% (inactive). `O=C(CN1CCN(c2ccc(Cl)cc2)CC1)N1CCN(c2nnc(-c3ccccc3)c(-c3ccccc3)n2)CC1` was tested, and the growth was 80.7% (inactive). `COc1ccc(C(=O)/C=C/c2cccc(Nc3ccnc4cc(Cl)ccc34)c2)cc1` was tested, and the growth was 49.6% (inactive). In the case of `COc1ccccc1NC(=O)c1sc2nc3c(cc2c1N)C(=O)CCC3`, the growth is reported as 59.7% (inactive). For `COc1cccc(/C=N/Nc2nc3ccccc3s2)c1OC`, the growth was 76% (inactive). In the case of `CCOC(=O)C1C(=O)NC(C(=O)OCC)(C(=O)OCC)C1CC` (stereo not given), the growth is reported as 119% (inactive). `Cn1c(N2N=C(c3ccc(Cl)cc3)CC2c2ccccc2)nc(-c2ccccc2)c(C#N)c1=O` (stereo not given) was tested, and the growth was 83.5% (inactive). In the case of `COc1ccc2cc(-c3nc4ccccc4[nH]3)c(=O)oc2c1`, the growth is reported as 96.3% (inactive).
